Drawing on PubChem BioAssay, this text covers inhibition for 39 molecules.

A number with no mark means an inactive call. Activity calls are given as the source filed them. No rule for the calls is given here.

This assay addresses Lethal factor (Bacillus anthracis) (UniProt P15917). The assay is described as follows: Lethal factor protease inhibitors, Bacillus anthracis, multiplex microsphere cleavage assay, validation set (AID 588461). To be noted: flow cytometry, at 10 µM, stronger effect = higher value.
Take `Cc1ccc(S(=O)(=O)Nc2ccc(S(=O)(=O)Nc3cc(C)nc(C)n3)cc2)cc1`: the inhibition is 0.7%.

As for `Cc1ccc2[nH]c3c(c2c1)CN(C)CC3`, the inhibition is -15%.

Turning to `O=C1CC2(CCCC2)CC(=O)N1CCCCN1CCN(c2ncccn2)CC1`, the inhibition is 6.7%.

As for `CCN(CC)CCNC(=O)c1ccc(N)cc1`, the inhibition is 2.4%.

For the molecule `CN1CCc2cccc3c2[C@H]1Cc1ccc(O)c(O)c1-3`, the inhibition was -33.9%.

Turning to `CN(C)c1ccc(Nc2c3c4c(cccc4n(C)c2=O)C(=O)c2ccccc2-3)cc1`, the inhibition was -18.1%.

For the molecule `NS(=O)(=O)c1cc2c(cc1Cl)NC(CSCc1ccccc1)=NS2(=O)=O`, the inhibition is -2.3%.

In the case of `CC(C)OC(=O)C(C)(C)Oc1ccc(C(=O)c2ccc(Cl)cc2)cc1`, the inhibition was -0.7%.

Turning to `O=C(c1ccc(-c2ccccc2)c(F)c1)C1CCCN(C(=O)c2cncs2)C1` (centres undefined), the inhibition is 1.6%.

As to `C[C@H](CS)C(=O)N1CCC[C@H]1C(=O)O`, the inhibition is -1.8%.

`CC(C(=O)O)c1cccc(C(=O)c2ccccc2)c1` (centres undefined): the inhibition is 5.8%.

For `COc1ccc(OCc2cccc(C(=O)NN)c2)cc1`, the inhibition was -6.1%.

Consider `Nc1nc2c(ncn2COCCO)c(=O)[nH]1`, for which the inhibition was 0.4%.

For the molecule `CCc1cccc2c1NC1(CCCC1)CC2C` (centres undefined), the inhibition was 167% (active).

As for `O=C1CC(c2ccc(O)cc2)Oc2cc(O)cc(O)c21` (centres undefined), the inhibition is -0.4%.

As to `CC[C@H](C)C(=O)O[C@H]1C[C@@H](C)C=C2C=C[C@H](C)[C@H](CC[C@@H]3C[C@@H](O)CC(=O)O3)[C@H]21`, the inhibition is 10.4%.

For the molecule `CN(C)CCN(Cc1ccccc1)c1ccccn1`, the inhibition is -0.2%.

Regarding `O=C(NCCN1CCCCC1)c1c(O)c2ccccc2[nH]c1=O`, the inhibition was -3.9%.

Consider `Cc1cnc(NC(=O)C2=C(O)c3ccccc3S(=O)(=O)N2C)s1`, for which the inhibition was 1.4%.

Regarding `COc1cc2c(cc1OC)C(=S)NC(C)(C)C2`, the inhibition was 2.9%.

Take `CN(C)CCCN1c2ccccc2CCc2ccc(Cl)cc21`: the inhibition was -1.4%.

Regarding `COc1ccc2c3c([nH]c2c1)C1(NCC3)C(=O)Nc2ccccc21` (centres undefined), the inhibition was -4.5%.

In the case of `C=CCc1ccc(OCC(O)COc2ccc(CC=C)cc2OC)c(OC)c1`, the inhibition was -6.2%.

On to `COc1cc2c3c(c1)C1(C(=O)N3C(C)(C)C=C2C)C(C#N)=C(N)Oc2cc(C)oc(=O)c21` (centres undefined), for which the inhibition is -3.3%.

Turning to `CC(C)NCC(O)COc1ccc(CC(N)=O)cc1` (centres undefined), the inhibition is -2.4%.

Regarding `CC(C)(C)c1ccc(C(O)CCCN2CCC(C(O)(c3ccccc3)c3ccccc3)CC2)cc1` (centres undefined), the inhibition was -3.6%.

Turning to `NCCCC(=O)O`, the inhibition is 0.3%.

For the molecule `COc1cc(OC)c2c(C)c(Cl)c(=O)oc2c1`, the inhibition is -3.3%.

As for `Cc1nnc(SCC2=C(C(=O)O)N3C(=O)[C@@H](NC(=O)Cn4cnnn4)[C@H]3SC2)s1`, the inhibition was 0.6%.

As to `O=C(O)CCNC(=O)c1ccccc1`, the inhibition was -7.3%.

`NC(N)=NC(=O)Cc1c(Cl)cccc1Cl`: the inhibition is -3.1%.

Consider `Cc1ccc(Cl)c(OCCCN(C)Cc2ccccc2)c1`, for which the inhibition was -7.8%.

On to `CCC(C(=O)OCCN(CC)CC)c1ccccc1` (centres undefined), for which the inhibition is 3.3%.

For the molecule `CN1CCc2cccc3c2[C@@H]1Cc1ccc(O)c(O)c1-3`, the inhibition was -53.3%.

`CC(=O)c1cccc2c(O)c(C3=Nc4ccccc4C3=O)[nH]c12`: the inhibition was 6.7%.

For the molecule `CC1CNCCN1S(=O)(=O)c1cccc2cnccc12` (centres undefined), the inhibition was 1.6%.

As to `N/C(=N\OC(=O)c1ccc(Br)o1)c1ccccn1`, the inhibition was 0.7%.

For `NNC(=O)c1ccncc1`, the inhibition is 5.3%.

As for `CN1C(C(=O)Nc2ccccn2)=C(O)c2ccccc2S1(=O)=O`, the inhibition was 10%.
